GPR7 antagonist: antagonists of human GPR7 (neuropeptides B/W receptor 1). P48145. GPR7-expressing cells, fluorescence antagonist assay. inhibition, % at 4.4 µM. hit rate 1.1% among 290,000; in the data active = inhibition above about 16%, passing the limit was not always enough;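 note: cells stimulated with the agonist NPW; 0% = agonist with vehicle and 100% = vehicle without agonist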
CHT PAM: allosteric activators of human choline transporter CHT; B-score at 10 µM; Q9GZV3; CHT-expressing cells, membrane potential dye, choline EC20; hits give high values; LV-AA mutant CHT in HEK293 cells; hit rate 0.49% among 310,000;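 active = initial fluorescence not abnormally high and integrated response B-score, plate-corrected, over 3 SD above library mean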
Target sequence (Q9GZV3 whole entry, looked up): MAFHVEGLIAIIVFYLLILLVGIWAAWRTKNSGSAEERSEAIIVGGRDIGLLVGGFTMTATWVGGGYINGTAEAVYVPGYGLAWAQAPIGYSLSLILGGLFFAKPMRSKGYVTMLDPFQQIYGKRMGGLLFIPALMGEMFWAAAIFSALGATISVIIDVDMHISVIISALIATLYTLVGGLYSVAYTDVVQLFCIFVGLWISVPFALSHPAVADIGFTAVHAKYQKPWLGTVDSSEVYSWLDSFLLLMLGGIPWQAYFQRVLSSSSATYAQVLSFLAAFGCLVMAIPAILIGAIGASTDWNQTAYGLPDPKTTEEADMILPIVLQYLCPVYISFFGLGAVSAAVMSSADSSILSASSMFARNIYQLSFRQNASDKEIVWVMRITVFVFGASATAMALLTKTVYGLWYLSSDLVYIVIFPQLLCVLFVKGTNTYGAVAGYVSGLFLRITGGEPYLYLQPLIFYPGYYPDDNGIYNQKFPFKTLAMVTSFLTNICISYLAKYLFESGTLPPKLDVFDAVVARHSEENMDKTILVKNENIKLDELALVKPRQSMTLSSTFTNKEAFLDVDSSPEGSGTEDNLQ
TMEM16A act: activates or potentiates the mouse TMEM16A chloride channel. HEK293 TMEM16A/YFP-H148Q/I152L, iodide quench fluorescence; hits give low values. hit rate 0.3% among 340,000. Q8BHY3. B-score at 10 µM;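 active = fluorescence-ratio B-score plate-corrected deviation score at least 3 library SD below zero, with starting fluorescence score within 5 deviations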;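 note: channel opened by trigger with iodide after compound preincubation; score built on the fluorescence ratio of max minus min over baseline; more negative score means more quench and so TMEM16A activation or potentiation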
CHT inh: human CHT choline transport inhibition. AID 488975. Q9GZV3. hit rate 0.86% among 310,000. CHT-expressing cells, membrane potential dye, choline response; hits give low values. B-score at 10 µM;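 active = B-score over 3 SD under the library average, and starting fluorescence ratio not unusually high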;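 note: choline stimulus applied at its EC90 after an EC20 pre-addition; B-score computed on integrated fluorescence ratio after choline addition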
ANO1 block: inhibitors of mouse TMEM16A calcium-activated chloride channel. Q8BHY3. HEK293 TMEM16A/YFP iodide influx fluorescence, ionomycin. hit rate 1.2% among 310,000. AID 588511. normalized B-score (activity score, 25-100; higher = stronger inhibition) at 10 µM;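 active = ratio plate-corrected score three or more library SD toward inhibition, starting fluorescence score within five deviations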;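 note: score derived from kinetic fluorescence span divided by baseline fluorescence per well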
Kir21 inh: blocks the mouse Kir2.1 inward-rectifier potassium channel. P35561. HEK293-Kir2.1, FluxOR thallium flux fluorescence; hits give low values. B-score at 10 µM. hit rate 0.85% among 310,000. AID 1672;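 active = fluorescence ratio B-score at or below minus 3 SD of library scores, with starting-brightness B-score within 2 SD, cut at about -4.2 in these data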;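 note: channel flux triggered by added potassium and thallium sulfate stimulus; B-score of peak minus minimum fluorescence over baseline after thallium stimulus; more negative B-score means stronger Kir2.1 block with less thallium influx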
* = called active by the depositor; i = inactive; x = no result shown. Hits are enriched below; roughly 3.7% of the tested compounds scored in any of these assays.

SMILES	GPR7 antagonist	CHT PAM	TMEM16A act	CHT inh	ANO1 block	Kir21 inh
CC(=O)OCC1O[C@@H](O[C@@H]2C[C@H]3C(C)(C)[C@H](OC(C)=O)CC[C@]3(C)[C@H]3CC[C@]45C[C@]4(CC[C@H]5[C@@H](C)C[C@@H](O)[C@H](O)C(C)(C)O)[C@@]32C)[C@H](O)[C@@H](O)[C@@H]1O (stereo partly drawn)	10	i	x	i	100*	0.35
Cc1ccc2nc(C)cc(C(=O)OCC(=O)Nc3cccnc3Cl)c2c1	-13	i	i	i	i	-0.47
O=C(COC(=O)COc1ccc(Cl)cc1)NC1CCCC1	x	x	i	x	x	x
CC(=O)CCc1c(C)[nH]c2ccccc2c1=O	-3	i	i	i	i	-0.56
Cc1ccc(/C(N)=N/OC(=O)CN(C)S(=O)(=O)c2ccc(C)cc2)cc1	-9	i	i	i	i	0.22
Cc1[nH]n(-c2ccccc2)c(=O)c1/C=N/N1CCOCC1	-11	i	-7.4*	i	i	-1.2
CC(=O)CSc1nnc(-c2ccc3c(c2)OCO3)o1	-13	i	-16*	i	i	1.7
CC(O)CNc1nc2ccccc2n1-c1ncnc2sc3c(c12)CCC3 (stereo not drawn)	-2	i	i	i	i	-7.6*
O=S(=O)(NCc1cn2ccccc2n1)c1ccccc1F	-13	i	i	i	i	-0.58
COc1ccc(CN(C)CC2CCCN(CCc3ccccc3C)C2)cc1O (stereo not drawn)	-4	i	i	i	i	-8.8*
Cc1nn(CCc2nn[nH]n2)c2nc(-c3ccc(C4CCCCC4)cc3)cc(C(F)(F)F)c12	5	i	i	i	100*	2.5
COc1cc(C)c(Cl)cc1S(=O)(=O)NCc1ccco1	-15	i	i	i	i	-1.5
CSc1nc(N)nc2c1ncn2C1OC(CO)CC1O (stereo not drawn)	x	x	i	x	x	x
CCOc1ccc(CC(=O)Nc2c3c(nn2C(C)(C)C)CS(=O)(=O)C3)cc1	-18	i	i	i	i	0.66
CCN(CC)CCNC(=O)c1ccc(NC(=O)C2CCN(c3ncnc4sc(C)c(C)c34)CC2)cc1	-6	i	i	i	i	0.09
O=C(NC(NC(=S)Nc1ccc(Cl)cc1Cl)C(Cl)(Cl)Cl)c1cccc([N+](=O)[O-])c1 (stereo not drawn)	27	i	i	i	100*	-1.2
CCCc1cc(=O)n2[nH]c(Cc3ccccc3)nc2n1	18*	i	i	i	i	-0.35
COc1cc(CCCN2C(=S)NC[C@@H]2CC2CCCCC2)cc(OC)c1OC	x	i	i	i	i	-4.3*
O=C([C@H](O)c1ccccc1)N1CCC[C@H]1CO	-6	i	i	i	i	0.13
COc1ccc(-n2c(C)ccc2-c2ccccc2)cn1	-5	i	-4.8*	i	i	-1.3
Cc1ccccc1OCC(O)CN(CCO)Cc1ccccc1 (stereo not drawn)	-16	i	-38*	i	i	-1.4
Clc1cccc(CSc2nnc(-c3cccnc3)n2Cc2ccco2)c1	6	i	i	i	i	-7.2
O=C(Cn1ccc(NC(=O)OCc2ccccc2)nc1=O)NCc1nc2ccccc2[nH]1	x	x	i	x	x	x
CN(C)CC(=O)Nc1ccc(Oc2ccc(Cl)cc2)cc1	17	i	i	i	i	0.08
CC(=O)Nc1ccc(S(=O)(=O)NC(CC(=O)O)c2ccc(C)cc2)cc1 (stereo not drawn)	-19	i	i	i	i	-0.08
SMILES	GPR7 antagonist	CHT PAM	TMEM16A act	CHT inh	ANO1 block	Kir21 inh
CC1CCN(Cc2c(C(=O)O)nnn2-c2nonc2N)CC1	5	i	i	i	i	-1.9
CC1CCN(CCOCCOc2ccccc2-c2ccccc2)CC1	14	i	i	i	i	-5.5*
N#Cc1ccccc1S(=O)(=O)N1CCN(C(=O)[C@@H]2CCCN2C(=O)c2cccs2)CC1	x	x	i	x	x	x
FC(F)(F)c1nc(SCc2ccccc2)n[nH]1	x	i	i	i	i	0.73
COCCn1cnnc1SCC(=O)Nc1cccc(S(=O)(=O)N2CCCCCC2)c1	20*	i	i	i	i	0.8
Cc1cc(N2CCOCC2)nc2ccc(NC(=O)CCC(=O)N3CCC(C)CC3)cc12	-9	i	i	i	i	1.2
Clc1ccc2c(c1)-c1nnc(Br)n1-c1ccccc1S2	-2	i	i	i	i	-7.2*
COc1cc(C(=O)NCC(=O)Nc2c(C)cccc2C)ccc1OCC(=O)N1CCOCC1	x	x	i	x	x	x
CN(C)S(=O)(=O)c1cccc(COc2ncnc3c(Cl)cc(Cl)cc23)c1	12	i	-9.5*	i	i	-0.61
CN(CC(=O)Nc1ccc(F)cc1)C(=O)Cn1cnc2ccc([N+](=O)[O-])cc2c1=O	x	x	i	x	x	x
CCCCN(C(=O)c1ccc2c(c1)OCO2)c1ccccc1	2	i	i	i	i	-5.4*
COc1cc(OC)c(NC2c3ccccc3C(=O)N2c2cc(C)ccn2)cc1Cl (stereo not drawn)	-6	i	i	i	i	-0.45
COc1ccc(OCC(=O)Nc2ccc3c(c2)nc(CCN2CCCCC2)n3C)cc1	3	i	i	i	i	0.04
Cc1ccc(C)c(NC(=O)CN(C)C(=O)c2ccccc2Cc2ccccc2)c1	x	i	i	i	i	-4.3*
O=C(COC(=O)COc1ccccc1)Nc1ncc([N+](=O)[O-])s1	x	x	i	x	x	x
O=C(COC(=O)c1cc([N+](=O)[O-])ccc1N1CCOCC1)NCCc1ccccc1	-6	i	i	i	i	-0.12
COc1cc(-c2nc3ccccc3s2)ccc1O	-7	i	i	i	i	0.43
Cc1ccc(C(=O)N/N=C\c2ccccc2[N+](=O)[O-])cn1	-26	x	i	x	x	0.05
CCCCn1c(Nc2ccc(OC)cc2)nc2ccccc21	-14	i	i	i	i	-1.2
Cc1nc(SCC(=O)NCCc2ccc(Cl)cc2)nc(C)c1C	-14	i	i	i	i	-5*
Cc1ccc2c(c1)S(=O)(=O)N(C)C(c1ccccc1)=C2	x	x	i	x	x	x
O=C(CC1=NCCNC(c2ccccc2)C1)c1ccccc1O (stereo not drawn)	16	i	i	i	i	-6*
CCOCCCNC(=O)/C=C1\Sc2ccccc2N(Cc2ccccc2F)C1=O	19*	i	i	i	i	3.5
O=C(c1cccc2ccccc12)N1CCN=C1SCc1ccc([N+](=O)[O-])cc1	9	i	i	i	i	-2.8
CCc1ccc(CN(C)C(=O)c2cc(COc3c(F)cccc3F)on2)cc1	1	i	-26*	i	i	0.21
